Compound activity: PubChem BioAssay, National Center for Advancing Translational Sciences (NCATS)
HCMV antiviral = human cytomegalovirus inhibition | HFF cells, HCMV-luciferase reporter, 72 h; stronger effect = lower value | activity change, negative = inhibition, % at 57.5 µM | actives 4.5% (n = 410,000) | AID 1259415; in the data active = activity change below about -60%; inconclusive = no clear call, values can overlap the other calls; inactive = above about -39%
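Inhibition of viral replication was scored as loss of reporter luminescence in HFFs infected with HCMV-luciferase (MOI 1 PFU/cell) for 72 h; compounds tested at 2 doses, normalized to buffer and Salinomycin controls.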
FMDV antiviral = foot and mouth disease virus antiviral activity; Potency, µM (highest dose often 57.9 µM), for the others: at the top dose activity change, negative = inhibition, most hits filed as inhibitors; actives 1.2% (n = 410,000); AID 1159524; FMDV antiviral cell-based qHTS; calls by dose curve; tested in HEK293T cells; note: read-out not given here; potency is the fitted concentration of half-maximal effect; nearly all actives have a fitted effect of over 45% in size
Vaccinia Venus = inhibitors of vaccinia virus (Venus reporter). Vaccinia virus Venus reporter expression, fluorescence. Potency, µM (highest dose often 36.5 µM), for the others: at the top dose activity change, negative = inhibition, most hits filed as inhibitors. actives 0.46% (n = 330,000); calls by dose curve; tested in A549 cells; note: potency is the fitted concentration of half-maximal effect; nearly all actives have a fitted effect of over 30% in size
Lassa entry inh = inhibitors of Lassa virus binding or cell entry; Lassa virus pseudotype entry inhibition, cell reporter; Potency, µM (top dose mostly 37.9 µM), for inactives: at the top dose activity change, negative = inhibition, most hits filed as inhibitors; actives 1.2% (n = 300,000); AID 540256; calls by dose curve; tested in HEK293 cells; note: potency is the fitted concentration of half-maximal effect; nearly all actives have a fitted effect of over 50% in size
VACV mCherry inh = inhibitors of vaccinia virus infection (mCherry reporter signal) | Vaccinia virus mCherry reporter infection, fluorescence | Potency, µM (titrated, usually from 36.5 µM), for inactives: at the highest dose activity change, negative = inhibition, usual class: inhibitors | actives 0.63% (n = 310,000) | AID 720579; calls by dose curve; tested in A549 cells; note: potency is the fitted concentration of half-maximal effect; nearly all actives have a fitted effect of over 35% in size
Marburg entry inh = blocks Marburg virus binding to or entry into cells | Marburg virus pseudotyped entry inhibition, cell reporter | Potency, µM (top dose mostly 37.8 µM), for the others: at the highest dose activity change, negative = inhibition, hits mostly inhibitors | actives 1.8% (n = 300,000) | AID 540276; calls by dose curve; tested in HEK293 cells; note: potency is the fitted concentration of half-maximal effect
Active calls of the source: *; i = inactive; ? = inconclusive; . = no result shown; + = active, no number; ! = a repeat was not active; [ ] = dose if it differs, or a comment. An excerpt weighted towards active compounds, which were near 6.5% of everything screened. % is set by controls: 0 for no effect and ±100 for the full control effect.

SMILES	HCMV antiviral	FMDV antiviral	Vaccinia Venus	Lassa entry inh	VACV mCherry inh	Marburg entry inh
CC(=O)Nc1ccc(SCC(=O)c2cc(C)n(-c3ccccc3F)c2C)cc1	-95*	?	-12%	?	-17%	6.5µM*
S=c1[nH]c(=S)c2[nH]cnc2[nH]1	.	.	-12%	.	-18%	.
Cc1ccccc1S(=O)(=O)N1CCN(c2nc(-c3cccs3)nc3ccccc23)CC1	.	.	-18%	.	i	.
COc1ccc(-c2c(C)[nH]n3c(=O)c(Cc4ccccc4)c(C)nc23)cc1OC	-24	-4%	-21%	?	-13%	7.9µM*
O=C(CSc1nc2c(c(=O)[nH]1)CCC2)Nc1cccc(O)c1	-12	-16%	2%	-2%[46.1 µM]	-8%	-24%[46.1 µM]
Cc1ccc(NC(=O)CSc2ccc(-c3ccccn3)nn2)cc1	65	1%	?	?	?	-29%[46.1 µM]
CCOc1ccccc1Nc1nc(-c2cccc(Cl)c2)c2c(n1)-c1ccccc1OC2	2	-19%	-8%	?	i	?
O=C(Nc1nc(-c2ccc(Cl)cc2Cl)cs1)c1ccc(OCC2CCCO2)cc1 (stereo unspecified)	-63*	?	4%	?	i	?
O=C(Nc1cccc(NC(=O)c2ccc([N+](=O)[O-])o2)c1)c1ccco1	?	27%	?	?	13µM*	?
O=C1NC(=Nc2cccc(O)c2)S/C1=C\c1cccc([N+](=O)[O-])c1	-69*	7%	-21%	21%	0%	16%
CCOc1ccc(N=Cc2c(O)n(CCc3ccc(OC)c(OC)c3)c(=O)[nH]c2=O)cc1	18	7.9µM*	-7%	-17%	i	?
Cc1ccc(C(=O)Nc2ccc(F)cc2)cc1NC1=NC2CS(=O)(=O)CC2S1 (stereo unspecified)	-101*	-13%	1%	.	-10%	.
COCCNc1nc(N)c([N+](=O)[O-])c(NC2CCCCC2)n1	-1	-11%	-19%	-7%[46.1 µM]	-14%	-20%[46.1 µM]
COc1cc(/C=C2/C(=O)ON=C2c2ccccc2)ccc1O	2	?	-7%	0%	-4%	-4%
O=C(NCCc1nc2ccccc2n1CCOc1ccccc1)C1CCCCC1	.	.	-14%	.	-11%	.
Cn1cccc1-c1cc(C(=O)N/N=C/c2cc(Br)ccc2O)[nH]n1	-95*	-13%	-10%	?	?	?
Cc1cc2c(NCC(C)O)ncnc2s1 (stereo unspecified)	-21	-2%	-7%	6%	-9%	7%
Cc1ccc(C(=O)N/N=C/c2cc(Br)ccc2O)cn1	-102*	16%	.	.	.	.
Cc1oc2c(C)c3oc(=O)c(CCC(=O)N4CCCCC4)c(C)c3cc2c1C	?	9%	-11%	9%[46.1 µM]	-7%	8%[46.1 µM]
NC(=O)c1ccc(N2CCN(S(=O)(=O)c3cccs3)CC2)c([N+](=O)[O-])c1	-84*	20µM*	.	.	.	.
O=C(Nc1cccc(S(=O)(=O)N2CCOCC2)c1)c1ccc(Cl)c([N+](=O)[O-])c1	16	40µM*	-9%	3%[46.1 µM]	i	?
CCOC(=O)c1ccc(-c2ccc3c(=O)c4ccccc4n(C)c3c2)cc1F	-69*	9%	?	.	i	.
O=C(Nc1ccc(Oc2cccnc2)cc1)c1ccccc1Cl	?	13%	-9%	0%[46.1 µM]	i	-1%[46.1 µM]
COCC1=C(C(=O)OC)C(c2ccccc2)N(C(C)=O)C(=O)N1 (stereo unspecified)	.	.	.	.	.	1%[14.2 µM]
Cc1nnnn1/C(=C\c1ccccc1)C(=O)OCC(=O)Nc1ccc(Cl)cc1F	-95*	28µM*	?	20µM*	-23%	?
COC[C@H]1OC(=O)c2coc3c2[C@@]1(C)C1=C(C3=O)C2CCC(=O)[C@@]2(C)C[C@H]1OC(C)=O (stereo partly specified)	.	?	17%	?	-11%	0.045µM*!
Cc1ccc(-c2nc(CS(=O)CC(=O)NCCCN3CCN(Cc4ccccc4)CC3)c(C)o2)cc1 (stereo unspecified)	-75*	-23%	?	?	?	11µM*
CN(C)c1ncnc2ccc(-c3cccc(C#N)c3)cc12	.	-12%	.	.	.	.
